The values that follow come from PubChem BioAssay.

Assay [1] has as its system Human papillomavirus type 1a protein E7 (residues 44-93). The assay can be described thus: small molecules binding HPV E7 44-93 – biochemical, small-molecule microarray, residues 44-93, 635 nm fluorescence, primary screen (AID 1108).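 Note: E7 fragment applied at 1 µg/mL in TBST for 1 h at 4 C; score combines spot fluorescence with its signal to noise ratio.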 The conditions noted are these: fluorescence 635 nm, higher = more signal.
The nature of assay [2]: hepatitis C replication reporter changes, two-sided – Huh7 cells, luciferase reporter, HCV replication inhibitor project, primary screen (AID 1109).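 Note: huh7 hepatoma cells harbouring a luciferase neomycin HCV replicon reporter; luciferase luminescence as measure of HCV replicon replication; test concentration not given here.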 As to conditions: Huh7 HCV replicon luciferase reporter, 48 h; higher = more signal. On the technique in general: Reporter assays use an easily measured gene product as a stand-in for the process of interest.
Assay [3] has as its target Left-right determination factor 2 (Homo sapiens) (UniProt O00292). The assay can be described thus: small molecules binding LEFTY2 protein – biochemical, small-molecule microarray, 635 nm fluorescence scan, primary screen (AID 1110). The conditions noted are these: higher = more signal.
The target in assay [4] is Calmodulin-1 (Homo sapiens) (UniProt P0DP23). The assay can be described thus: small molecules binding calmodulin-1 with EGTA – biochemical, small-molecule microarray, Cy5-labelled CALM1, profiling panel (AID 1111).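 Note: labelled calmodulin applied in Tris saline Tween buffer holding calcium plus EGTA and DTT.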 The conditions noted are these: Cy5-CALM1 binding fluorescence, higher = more signal.
The target is the same in assay [5]. Briefly: small molecules binding Ca-loaded calmodulin-1 – biochemical, small-molecule microarray, Cy5-labelled CALM1, plus calcium, artefact control for SMM control-protein annotation, profiling panel (AID 1112).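 Note: score merges spot fluorescence with signal to noise from triplicate slides.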 As to conditions: Cy5-CALM1 binding fluorescence, higher = more signal.
Assay [6] can be described thus: probe aWnt5a binding to arrayed compounds – biochemical, biotinylated probe, 635/667 nm fluorescence, primary screen (AID 1113).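 Note: score merges 667 nm fluorescence intensity with signal-to-noise per printed feature.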 The conditions noted are these: small-molecule microarray, higher = more signal.
Assay [7] in a line: probe aShh binding to arrayed compounds – biochemical, biotinylated probe, 635/667 nm fluorescence, primary screen (AID 1114).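 Note: probe is biotin-labelled aShh protein from a stem cell growth factor screen; measures binding of labelled protein to compounds printed on the slide; score merges feature fluorescence at 667 nm with signal-to-noise.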 The conditions noted are these: small-molecule microarray, higher = more signal.
Assay [8] is described as follows: probe aNog binding to arrayed compounds – biochemical, biotinylated probe, 635/667 nm fluorescence, primary screen (AID 1115).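 Note: probe is biotinylated aNog protein used at 0.15 µg/mL for 1 h at 4 C; z-score combines 667 nm fluorescence of each spot with its signal to noise.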 The conditions noted are these: small-molecule microarray, higher = more signal.
Assay [9] has as its target Torsin-1A-interacting protein 1 (Homo sapiens) (UniProt Q5JTV8). The assay can be described thus: compound microarray binding of lysate hLAP1 – cell lysate, small-molecule microarray, COS7 lysate, 635/667 nm fluorescence, primary screen (AID 1116). As to conditions: 635 nm fluorescence, higher = more signal.
The target of assay [10] is Alpha-bungarotoxin (Bungarus multicinctus) (UniProt P60615). Briefly: compounds binding labelled alpha-BTX control protein – biochemical, small-molecule microarray, Alexa647 label, 635/667 nm fluorescence, artefact control for SMM control protein annotation, profiling panel (AID 1117). The conditions noted are these: alpha-BTX-A647 binding fluorescence, higher = more signal.
Alpha-bungarotoxin (Bungarus multicinctus), sequence (P60615 whole entry, looked up): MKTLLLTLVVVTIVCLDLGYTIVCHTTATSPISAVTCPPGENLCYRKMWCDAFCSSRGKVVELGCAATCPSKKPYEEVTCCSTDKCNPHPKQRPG

Left-right determination factor 2 (Homo sapiens), sequence (O00292 whole entry, looked up): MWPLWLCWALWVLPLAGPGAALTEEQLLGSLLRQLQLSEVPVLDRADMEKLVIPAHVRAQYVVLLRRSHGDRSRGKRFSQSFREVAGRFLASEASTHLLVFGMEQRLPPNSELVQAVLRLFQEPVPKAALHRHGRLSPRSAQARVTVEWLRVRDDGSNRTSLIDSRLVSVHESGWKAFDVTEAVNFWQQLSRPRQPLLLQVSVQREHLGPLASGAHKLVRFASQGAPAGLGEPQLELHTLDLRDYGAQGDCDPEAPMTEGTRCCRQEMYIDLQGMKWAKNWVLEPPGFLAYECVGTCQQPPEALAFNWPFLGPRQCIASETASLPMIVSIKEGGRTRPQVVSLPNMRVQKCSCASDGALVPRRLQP
Torsin-1A-interacting protein 1 (Homo sapiens), sequence (Q5JTV8 whole entry, looked up): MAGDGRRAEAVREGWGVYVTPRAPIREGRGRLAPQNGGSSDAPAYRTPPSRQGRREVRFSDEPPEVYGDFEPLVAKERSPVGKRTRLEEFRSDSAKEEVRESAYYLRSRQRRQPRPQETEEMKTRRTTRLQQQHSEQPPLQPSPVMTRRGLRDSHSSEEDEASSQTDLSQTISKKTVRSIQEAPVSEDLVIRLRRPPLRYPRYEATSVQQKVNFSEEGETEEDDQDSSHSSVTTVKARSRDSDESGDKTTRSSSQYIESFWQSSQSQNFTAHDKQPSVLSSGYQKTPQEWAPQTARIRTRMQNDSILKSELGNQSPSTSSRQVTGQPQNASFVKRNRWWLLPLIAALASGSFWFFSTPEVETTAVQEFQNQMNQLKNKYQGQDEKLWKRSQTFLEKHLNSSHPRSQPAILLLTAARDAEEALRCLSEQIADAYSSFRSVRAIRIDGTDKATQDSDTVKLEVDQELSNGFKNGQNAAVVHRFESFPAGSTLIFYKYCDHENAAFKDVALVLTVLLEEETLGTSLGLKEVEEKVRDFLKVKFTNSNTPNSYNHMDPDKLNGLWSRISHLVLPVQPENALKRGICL

`CC(C)CON=C1C[C@@H](O)[C@@H](O)[C@@H]2[C@@H]3C(=O)N(Cc4ccc5c(c4)OCO5)C(=O)[C@@H]3CC[C@H]12`: the composite z-score was 1.33 in [1]; 0.375 in [3]; -0.382 in [4]; -0.576 in [5]; 0.0044 in assay [6]; -0.291 in assay [7]. The composite z-score in assay [8] is -0.467; in assay [9], 0.54; in [10] it was 0.411. Besides, the z-score in assay [2] is -1.24.

In the case of `CON=Cc1ccc(C(=O)N2[C@H](c3ccc(C)cc3)[C@@H](C)CC[C@H]2C(=O)OC)cc1`, the composite z-score was 1.25 in assay [1]; -0.203 in assay [3]; -0.129 in assay [4]; -0.121 in assay [5]; -0.0044 in assay [6]; 0.0684 in assay [7]. For the same molecule, the composite z-score in [8] was -0.0503; in assay [9], -0.0018; in assay [10], 0.449. In addition, the z-score in assay [2] was -1.33.

In the case of `CCCCc1nc2c(c3c1C[C@H](C)OC3)CN(CCOc1ccccc1)CC2`, the composite z-score is 0.348 in assay [1]; 0.814 in assay [3]; -0.407 in assay [4]; -0.7 in assay [5]; -0.0738 in [6]; -0.0977 in assay [7]. For the same molecule, the composite z-score in [8] is -0.304; in assay [9], 0.56; in assay [10], 0.672. In assay [2], this molecule registered a z-score of -0.659.

Turning to `CCOC(=O)NN=C1C[C@@H](O)[C@@H](O)[C@@H]2[C@@H]3C(=O)N(C(C)(C)C)C(=O)[C@@H]3CC[C@H]12`, the composite z-score in [1] is 0.217; in assay [3], 0.481; in assay [4], -0.0749; in assay [5], -0.913; in [6] it was 0.0068; in assay [7], 0.108. Also, the composite z-score in assay [8] was -0.171; in [9], 0.0059; in assay [10], -0.0211. The molecule further yielded a z-score in assay [2] of -0.0742.

On to `CO[C@H]1COC(=O)CC=C[C@@H](C)[C@H](OC)COC(=O)[C@@H]2CCCN2C(=O)CC=C[C@@H]1C`, for which the composite z-score was -0.298 in [1]; 1.32 in [3]; -1.02 in [4]; -1.82 in assay [5]; -0.0819 in [6]; -0.138 in assay [7]. The composite z-score is -0.748 in assay [8], 0.159 in [9] and -0.41 in [10]. Besides, the z-score in assay [2] is 0.443.

Take `O=C1[C@H]2[C@H]3[C@H](O)[C@H](O)CC(=NOCc4ccccc4)[C@H]3CC[C@H]2C(=O)N1Cc1ccc2c(c1)OCO2`: the composite z-score in assay [1] was -0.249; in assay [3], 0.621; in [4], -0.208; in assay [5], -0.444; in [6], -0.091; in assay [7] it was -0.0553. Besides, the composite z-score was -0.243 in [8], 0.336 in assay [9] and 0.413 in assay [10]. For the same molecule, the z-score in assay [2] is -0.188.

On to `CCC(=O)[C@@]1(O)C(=O)N2C(=C3C(=O)OCC[C@@H]31)N(Cc1ccccc1)C(C)=C(C(=O)OC)[C@H]2c1ccccc1`, for which the composite z-score was 0.403 in [1]; 0.366 in assay [3]; -0.368 in assay [4]; -0.478 in [5]; 0.0108 in [6]; -0.221 in [7]. Also, the composite z-score in assay [8] was -0.369; in assay [9] it was 0.478; in [10], -0.0321. In addition, the z-score in [2] came out at 0.0779.

Consider `CCOC(=O)[C@H](CC(C)C)NC(=O)CCC1CC(OC(=O)NCc2ccc3c(c2)OCO3)CC2(CCCC(COC(=O)NCc3cccc(C(F)(F)F)c3)O2)O1` (stereo not given in full), for which the composite z-score is 0.323 in [1]; 0.227 in assay [3]; 0.0753 in assay [4]; -0.259 in assay [5]; -0.148 in assay [6]; -0.138 in [7]. The composite z-score is -0.316 in [8], -0.0298 in [9] and 0.111 in assay [10]. The same molecule registered a z-score in assay [2] of -1.44.

In the case of `CC(C)=CCCC(C)=CCON=C1C[C@@H](O)[C@@H](O)[C@@H]2[C@@H]3C(=O)N(C4CCCCC4)C(=O)[C@@H]3CC[C@@H]12`, the composite z-score in assay [1] was 0.0997; in assay [3], 0.464; in assay [4] it was -0.403; in [5], -1.15; in [6], -0.128; in assay [7] it was -0.209. In addition, the composite z-score in assay [8] is -0.261; in assay [9], 0.259; in assay [10], -0.0585. In assay [2], the z-score is -0.471.

Take `O=C(NN=C1C[C@@H](O)[C@@H](O)[C@@H]2[C@@H]3C(=O)N(C[C@@H]4CCCO4)C(=O)[C@@H]3CC[C@H]12)OCc1ccccc1`: the composite z-score in [1] was -0.453; in [3] it was -0.156; in assay [4], 0.0715; in [5], 0.226; in assay [6], 0.0377; in assay [7], -0.0146. Moreover, the composite z-score in assay [8] is 0.154; in [9] it was 0.349; in [10], 0.275. In addition, in [2], the z-score was 1.16.

In the case of `O=C(C=Cc1ccc2c(c1)OCO2)c1ccc(F)cc1`, the composite z-score in [1] was -0.9; in assay [3] it was 0.976; in assay [4], -0.481; in assay [5], -1.41; in assay [6] it was -0.0455; in [7], 0.297. Besides, the figures for the composite z-score in [8], in [9] and in assay [10] were -0.126, 0.569 and 0.444, respectively. The molecule also yielded a z-score in [2] of 2.84.

`C[C@H]1COC(=O)[C@@H]2CCCN2C(=O)[C@@H](C)COC(=O)[C@H](Cc2ccccc2)NC1=O`: the composite z-score in assay [1] was 0.851; in [3], 0.474; in assay [4] it was -0.099; in [5], -0.447; in assay [6], -0.124; in assay [7] it was -0.206. Moreover, the composite z-score in assay [8] is -0.3; in [9], 0.308; in [10] it was 0.158. In assay [2], the z-score was -1.34.
